Screening data (PubChem)
A selection: hits, their analogues and other compounds. The true share with any hit is near 7%.
IL-1B inflam inh: blocks inflammasome-driven IL-1 beta release. THP-1 LPS/ATP IL-1B secretion, AlphaLISA, 16 h; stronger effect = lower value. activity change, % at 57.5 µM. 4.7% of 360,000 active; in the data active = activity change below about -50%; inconclusive = mostly about -30% to -49%; note: % is set by controls: 0 for no effect and ±100 for the full control effect
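Secreted IL-1B measured by AlphaLISA bead assay after 16 h compound exposure of THP-1 cells; compounds (final up to 57.5 uM) added 1 h before LPS (250 ng/mL) and ATP (1.25 mM) stimulation; lower signal means less secretion.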
DRD3 agonist: agonists of human D3 dopamine receptor. P35462. D3R DiscoveRx beta-arrestin cells, luminescence, 90 min. max activation, %. 0.58% of 410,000 active; in the data active = max activation above about 30%; note: 0% is about no effect
Target sequence (P35462 whole entry, looked up): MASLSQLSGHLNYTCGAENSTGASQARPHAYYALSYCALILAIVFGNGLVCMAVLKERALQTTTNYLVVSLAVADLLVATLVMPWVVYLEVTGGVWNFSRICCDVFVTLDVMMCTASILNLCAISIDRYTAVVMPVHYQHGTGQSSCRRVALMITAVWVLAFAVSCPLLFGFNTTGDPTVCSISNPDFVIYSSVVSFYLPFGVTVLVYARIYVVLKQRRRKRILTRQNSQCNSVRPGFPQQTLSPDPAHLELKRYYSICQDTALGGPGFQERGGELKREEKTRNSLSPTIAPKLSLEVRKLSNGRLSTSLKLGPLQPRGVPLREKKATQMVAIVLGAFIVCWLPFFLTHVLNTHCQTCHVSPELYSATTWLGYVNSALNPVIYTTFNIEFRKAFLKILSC
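Agonist-mode cell screen: cells plated at 1500/well and incubated overnight at 37 °C, then exposed to library compounds for 90 min at 37 °C. Detection reagent was added for 30–60 min at room temperature, and luminescence was read.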
a7 integrin act: integrin-mediated muscular dystrophy alleviation activation; alpha7betagal myoblasts, beta-gal FDG fluorescence, 48 h; Potency, µM (titrated, usually from 38.3 µM), for the others: at the highest dose activation, most hits filed as activators; 0.064% of 350,000 active;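 note: potency is the fitted concentration of half-maximal effect; 100% = response of the positive control SU9516; nearly all actives have a fitted effect of over 60% in size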
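Alpha7betagal+/- myoblasts (passage 13) were plated 16-24 hr, then exposed to compounds (1:260 dilution of DMSO stock) for 48 hours at 37C. After MPER lysis, β-galactosidase reporter activity was read as FDG fluorescence (ex 480/em 540) after 30 minutes.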
ATXN2 expr inh: inhibitors of ATXN2 expression; AID 1745845; HEK-293 ATXN2-luciferase reporter, luminescence, 24 h; Potency, µM (doses to about 57 µM), for the others: at the top dose activity change, negative = inhibition, hits mostly inhibitors; 0.72% of 360,000 active; note: potency is the fitted concentration of half-maximal effect; % is set by controls: 0 for no effect and ±100 for the full control effect; nearly all actives have a fitted effect of over 55% in size
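qHTS (up to 57 uM final) was run with 24 h compound exposure of reporter cells at 37 °C. Each well was multiplexed: SteadyGlo luminescence measured ATXN2-luciferase expression after a fluorogenic Gly-Phe-AFC viability readout (25 uM final).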
D3 antag: blocks the human D3 dopamine receptor; P35462; D3R cells, DiscoveRx beta-arrestin luminescence, antagonist mode; stronger effect = lower value; max response, negative = inhibition, %; 2.5% of 360,000 active; AID 652054; in the data active = max response below about -50%; inconclusive = no clear call, values can overlap the other calls; note: % is set by controls: 0 for no effect and ±100 for the full control effect
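Cells expressing the human receptor were seeded at 1500 cells/well, incubated overnight at 37 degrees C in 5% CO2, then exposed to library compounds with dopamine controls for 90 minutes at 37 degrees C before luminescent detection.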
S2 tox: viability counter-screen for ATXN expression inhibitors; S2 cells (HEK-293 line with an ATXN2-luciferase reporter) viability, CellTiter-Fluor protease fluorescence, 24 h; 0.49% of 400,000 active; Potency, µM (series often up to 56.7 µM), most hits filed as cytotoxic; note: potency is the fitted concentration of half-maximal effect; nearly all actives have a fitted effect of over 40% in size
An asterisk follows results filed as active; i = inactive; ? = inconclusive; . = no result given; [ ] = another dose, or the depositor's remark. Unless noted, calls come from the whole dose curve; as a rule, active = well fitted curve in the direction sought with a large enough effect; inconclusive = small, poorly fitted or top-dose-only effect, or another doubt; inactive = no such curve, though single readings can be large; an effect the other way counts as inactive or inconclusive.

SMILES | IL-1B inflam inh | DRD3 agonist | a7 integrin act | ATXN2 expr inh | D3 antag | S2 tox
CCOC(=O)C1(CCOc2ccccc2)CCN(C(=O)c2ccc(-n3cccn3)cc2)CC1 | -27 | 0 | -10% | -33% | 0 | i
O=C(c1nc2ccccn2c1CNCCCn1ncc2ccccc21)N1CCCC1 | -5 | -26 | 7% | 0% | -12 | i
CN(C)CCCN(C(=O)CCOc1ccccc1)c1nc2ccc(F)cc2s1 | -86* | -24 | -59% | . | -91* | ?
COc1ccc(/C=N/NC(=O)c2ccccc2)cc1CN1CCN(c2ccc(F)cc2)CC1 | 12 | -18 | 2% | 11% | -17 | i
COc1ccc(CN2CCC3CC2c2cc(Cl)ccc23)cc1 (stereo not drawn) | 11 | -72 | -12% | -25% | -59* | i
CCCc1ccc(S(=O)(=O)N2CCC(c3nnc(-c4cccc(C)c4)o3)CC2)cc1 | . | -10 | . | 10µM* | . | .
O=S(=O)(c1ccc(F)cc1)N1CCN(CC(O)COCc2ccccc2)CC1 (stereo not drawn) | -13 | 0 | 5% | -4% | -10 | i
CC(=O)Nc1ccc(S(=O)(=O)NCCSCc2ccc(Cl)cc2Cl)cc1 | -56* | -4 | 0% | -16% | 32 | i
Cn1cccc1-c1nc2ccccc2n1Cc1ccccc1 | -21 | -1 | -11% | -16% | -54* | i
CN1CCN(C(c2ccccc2)c2ccccc2)CC1 | -14 | 0 | . | -2% | -80* | i
O=C(Nc1nc2ccccc2s1)c1cnccn1 | 11 | -7 | -18% | -24% | 9 | i
OCC1(Cc2ccc(F)cc2)CCCN(Cc2ccc(F)cc2Cl)C1 (stereo not drawn) | -3 | -11 | -14% | -37% | -61* | i
c1cnc(N2CCN(Cc3c[nH]c4ccccc34)CC2)nc1 | ? | -7 | -50% | -13% | -51* | i
CS(=O)(=O)c1ccccc1C(=O)N(CCc1ccccc1)Cc1ccccc1 | 0 | -4 | 0% | 7% | -22 | i
CC1(C)N=C(N)N=C(N)N1c1ccc(OCC(=O)Nc2ccccc2)c(Cl)c1 | -21 | -6 | -53% | . | -62* | i
COc1ccc(N2CCN(C(=O)C3CCN(c4nc5ccc(C)cc5[nH]4)CC3)CC2)cc1 | . | 8 | . | . | . | .
COc1ccc(OCCn2cc(C(=O)c3ccco3)c3ccccc32)cc1 | . | -2 | . | -24% | . | ?
Nc1ccccc1Nc1cc(-c2ccccc2)nn1-c1cccc(Cl)c1 | -52* | 8 | ? | -8% | 16 | i
O=C(CCC(=O)Nc1cc(C(F)(F)F)ccc1Cl)N/N=C\c1cc([N+](=O)[O-])ccc1O | 81 | -23 | -38% | ? | -70* | ?
C/C(=N\Nc1nc2ccccc2s1)c1ccc(Br)s1 | -103* | 4 | -59% | -17%[11.3 µM] | 18 | .
O=C(NCc1ccc(Cl)cc1)c1cc(S(=O)(=O)N2CCCCC2)c[nH]1 | ? | -1 | 30% | ? | -54* | ?
Cc1nn(-c2ccccc2)c2[nH]c(=O)c(CNCCN3CCOCC3)cc12 | 9 | 2 | 10% | 7% | -66* | i
CN1C(C(=O)c2ccccc2)=C(N)c2ccccc2S1(=O)=O | -13 | 3 | -13% | -9%[11.3 µM] | -1 | i
CCN1CC=C2C(C#N)=C(N)C(C#N)(C#N)C(c3cc(Cl)ccc3Cl)C2C1 (stereo not drawn) | -8 | -18 | -45% | -9% | -90* | i
Cc1ccc(CNC(=O)CCS(=O)(=O)c2cc3c(cc2C)NC(=O)CO3)cc1 | 2 | 0 | -18% | 9% | 9 | ?
SMILES | IL-1B inflam inh | DRD3 agonist | a7 integrin act | ATXN2 expr inh | D3 antag | S2 tox
CCCCOc1ccc(CNC(=O)c2ccc(NC(=O)N3CCCCc4ccccc43)cc2)cc1 | . | -9 | . | 4% | . | i
Cc1cc(C)c2[nH]c(=O)c(CN(Cc3nnnn3C3CCCC3)C3CCCCC3)cc2c1 | -4 | 3 | -27% | -9% | 17 | i
Cc1ccc(C(=O)NNC(=O)CSc2nnc(-c3ccncc3)n2C)cc1 | -17 | -8 | -17% | 9% | -75* | i
c1ccc(Cn2ccnc2SCc2nnc(-c3ccccc3)o2)cc1 | 12 | 32* | -20% | 13% | 16 | i
COc1ccc(C(=O)/C=C/c2cccs2)c(OC(=O)N2CCOCC2)c1 | -23 | -3 | -37% | -3%[11.3 µM] | 3 | i
O=c1[nH]c2ccc(S(=O)(=O)Nc3ccc(Br)cc3)cc2[nH]1 | -4 | 4 | 29% | -10% | 15 | i
CCOC(=O)C1Cc2ccccc2CN1 (stereo not drawn) | -14 | -17 | 12% | 3% | -66* | i
COCCCNC(=O)CCS(=O)(=O)Cc1ccc(C)cc1 | 21 | 3 | -12% | 6% | 4 | i
Cc1cccc(N2CCN(C(=O)c3ccc4c(c3)N(Cc3cccc(Cl)c3)C(=O)c3ccccc3S4=O)CC2C)c1 (stereo not drawn) | . | -6 | . | . | . | .
C=CCN(c1ccccc1)S(=O)(=O)c1cccc(C(=O)NC2CCN(Cc3ccccc3)CC2)c1 | -54* | -27 | -15% | ? | -79* | i
O=C(c1cc(-c2ccccn2)nc2c(Cl)cccc12)N1CCN(S(=O)(=O)c2ccccc2)CC1 | -22 | 2 | 0% | 8% | 11 | i
CC(=O)N1CCN(c2nnc(-c3ccc(C)cc3)c3ccccc23)CC1 | -22 | 7 | 19% | -12% | 0 | ?
O=C(Nc1nccs1)c1ccc(Cl)c([N+](=O)[O-])c1 | -69* | -2 | -52% | -38% | 6 | ?
OC(COCc1cccs1)CN1CCN(c2cccc(Cl)c2)CC1 (stereo not drawn) | ? | -6 | 9% | -27% | -56* | i
CCOC(=O)C1CCCN(c2c(N3CCN(C)CC3)c(=O)c2=O)C1 (stereo not drawn) | -6 | -4 | -23% | -6% | -18 | i
O=C(NCCc1ccc(Cl)cc1)c1nnc(Cc2ccc(F)cc2)o1 | . | 4 | . | 14% | . | i
FC(F)(F)c1cccc(N2CCN(CC3CC4C=CC3C4)CC2)c1 (stereo not drawn) | 11 | -23 | -6% | -10% | -72* | i
CCOC(=O)C(CCCCOc1cccc(CC)c1)C(=O)OCC | 13 | 10 | 6% | -5% | -18 | i
